This is a sample that favours compounds with a hit; in the whole collection about 1.6% have one here.
KCNQ2 enhance – potentiators of rat KCNQ2 potassium channel; B-score at 10 µM; hit rate 0.54% among 310,000; O88943; CHO-K1 KCNQ2, FluxOR thallium flux fluorescence; stronger effect = higher value;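 active = fluorescence ratio B-score at least 3 SD of library B-scores, with initial fluorescence B-score within 3 of them, cut at about 5.3 in these data; same plate scores as AID 2156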;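 also: B-score of peak minus minimum over baseline fluorescence ratio after K+ and Tl+ stimulus; positive B-score means potentiation of KCNQ2 with more thallium influx and brighter signal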
Target sequence (O88943 whole entry, looked up): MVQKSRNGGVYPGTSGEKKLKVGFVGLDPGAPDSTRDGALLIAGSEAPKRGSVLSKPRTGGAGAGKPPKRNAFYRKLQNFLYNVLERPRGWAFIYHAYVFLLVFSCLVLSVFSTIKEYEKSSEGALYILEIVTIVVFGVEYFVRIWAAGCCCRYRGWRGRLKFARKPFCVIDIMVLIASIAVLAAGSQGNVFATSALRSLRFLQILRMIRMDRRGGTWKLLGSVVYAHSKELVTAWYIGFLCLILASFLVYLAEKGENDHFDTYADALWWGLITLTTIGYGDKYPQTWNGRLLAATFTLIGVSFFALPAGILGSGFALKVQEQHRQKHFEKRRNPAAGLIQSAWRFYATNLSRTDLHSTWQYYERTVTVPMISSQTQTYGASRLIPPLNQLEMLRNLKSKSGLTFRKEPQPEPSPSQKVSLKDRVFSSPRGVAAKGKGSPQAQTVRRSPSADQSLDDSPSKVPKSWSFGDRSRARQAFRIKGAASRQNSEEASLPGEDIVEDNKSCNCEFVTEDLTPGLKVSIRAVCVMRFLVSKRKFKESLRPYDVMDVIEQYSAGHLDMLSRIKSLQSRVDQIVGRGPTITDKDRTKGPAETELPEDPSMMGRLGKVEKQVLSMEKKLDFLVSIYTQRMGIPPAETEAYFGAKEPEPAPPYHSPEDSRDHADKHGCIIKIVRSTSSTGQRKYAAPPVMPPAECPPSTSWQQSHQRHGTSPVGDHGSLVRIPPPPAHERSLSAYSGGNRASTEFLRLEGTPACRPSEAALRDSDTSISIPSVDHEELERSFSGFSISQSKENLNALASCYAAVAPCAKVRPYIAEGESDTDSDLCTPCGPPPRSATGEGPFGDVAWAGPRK
KCNQ2 block – KCNQ2 (rat) channel inhibition. O88943. CHO-K1 KCNQ2, FluxOR thallium flux, 20 min; stronger effect = lower value. hit rate 1.1% among 310,000. B-score at 10 µM;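 active = fluorescence ratio B-score at most minus 3 library SDs, with starting brightness B-score within 2 library SDs, cut at about -5.5 in these data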
KCNQ2 block conf – rat KCNQ2 channel inhibition, confirmatory screen | shares compounds with KCNQ2 block | KCNQ2-expressing cells, thallium flux; stronger effect = lower value | activity change, negative = inhibition, % at 10 µM | hit rate 57% among 1,000;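 also: 0% = vehicle wells and values are ratio percent relative to vehicle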
KCNQ1 spec – human KCNQ1 activity in KCNQ2 inhibitor specificity screen; shares compounds with KCNQ2 block; KCNQ1-expressing cells, FluxOR thallium flux fluorescence; stronger effect = lower value; activity change, negative = inhibition, % at 10 µM; hit rate 15% among 1,000; AID 493026;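 active = activity change at least 3 SD of negative controls below their mean in both duplicate wells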;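 also: CHO cells stably transfected with KCNQ1 and depolarized by potassium stimulus; peak minus minimum fluorescence over baseline after thallium addition; 0% = vehicle negative control and -100% = blank without thallium stimulus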
CHO parental ctr – KCNQ2 inhibitor counter-screen hit in parental CHO cells; hit rate 14% among 1,000; activity change, % at 10 µM; shares compounds with KCNQ2 block; thallium flux counter-screen; stronger effect = lower value;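 also: 0% = vehicle negative controls with stimulus buffer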
KCNQ2 inh confirm – blocks rat KCNQ2 current in automated patch clamp | shares compounds with KCNQ2 block | KCNQ2-expressing cells | calls only at 10 µM | hit rate 49% among 550 | AID 588531
* marks the source's active call; other numbers are inactive results. Unless noted, no rule for the calls is given here.

Screening COc1ccc(-c2cc(C(=O)N3CC(C)CC(C)C3)c3ccccc3n2)cc1 (stereo unspecified) returned KCNQ2 enhance -8.7, KCNQ2 block -8.7*, KCNQ2 block conf -35%*, KCNQ1 spec inactive, CHO parental ctr inactive and KCNQ2 inh confirm active.
C[C@@H](C(=O)OCn1nnc2ccccc2c1=O)N1C(=O)C2CCCCC2C1=O (stereo partly specified) was read as KCNQ2 enhance 0.39 and KCNQ2 block inactive.
For N#C/C(=C\C=C\c1ccccc1)C(=O)Nc1ccccc1 the results were KCNQ2 enhance -7.4, KCNQ2 block -7.4*, KCNQ2 block conf inactive, KCNQ1 spec inactive and CHO parental ctr inactive.
O=C(NCC1CCN(Cc2ccc(F)cc2)CC1)C1CCCN(c2ncnc3c2nc2n3CCCCC2)C1 (stereo unspecified) was read as KCNQ2 block inactive.
For C=CCc1ccccc1OCC(O)CN1C(=O)c2ccccc2C1=O (stereo unspecified) the results were KCNQ2 enhance -12, KCNQ2 block -12*, KCNQ2 block conf inactive, KCNQ1 spec inactive and CHO parental ctr inactive.
For Cc1ccc(C2C(C=Nc3c(C)n(C)n(-c4ccccc4)c3=O)=C(c3ccccc3)Oc3ccccc32)cc1 (stereo unspecified) the results were KCNQ2 enhance -11, KCNQ2 block -11*, KCNQ2 block conf -24%*, KCNQ1 spec inactive, CHO parental ctr inactive and KCNQ2 inh confirm inactive.
Screening CCOC(=O)C(NC(=O)c1ccccc1Cl)(Nc1ccc(C)c(C)c1)C(F)(F)F (stereo unspecified) returned KCNQ2 block inactive.
For CCN(CC)C(=O)c1cc2c(=O)c3cc(F)ccc3oc2nc1C the results were KCNQ2 enhance -9.6, KCNQ2 block -9.6*, KCNQ2 block conf -23%*, KCNQ1 spec inactive, CHO parental ctr inactive and KCNQ2 inh confirm active.
Screening COc1ccc(C(CCN2CCOCC2)c2c(O)cc(OC)cc2OC)cc1 (stereo unspecified) returned KCNQ2 enhance 0.49 and KCNQ2 block inactive.
Screening O=C(N/N=C/c1ccco1)C1CC1 returned KCNQ2 enhance 1.2 and KCNQ2 block inactive.
`COC(=O)COc1cccc(NC(=O)C(c2ccccc2)c2ccccc2)c1` gave KCNQ2 block inactive.
For COc1ccc(N2CCN(c3ncnc4scc(-c5ccc(C)cc5)c34)CC2)cc1 the results were KCNQ2 enhance 3.5 and KCNQ2 block inactive.
For O=c1c2ccccc2nc(/C=C/c2ccccc2)n1CCCO the results were KCNQ2 enhance 2.5 and KCNQ2 block inactive.
CN(C(=O)COc1ccc(Cl)cc1Br)C1CCCCC1 was read as KCNQ2 enhance -7.8, KCNQ2 block -7.8*, KCNQ2 block conf -30%*, KCNQ1 spec inactive, CHO parental ctr inactive and KCNQ2 inh confirm active.
`C=CCSc1nsc(NC(=O)Nc2ccc(F)cc2)n1` gave KCNQ2 block inactive.
Screening O=C(NC1CCCc2c1cnn2-c1ccc(F)cc1F)c1ccccc1N1CCOCC1 (stereo unspecified) returned KCNQ2 enhance 0.9 and KCNQ2 block inactive.
`Nn1c(=S)[nH]c2sc3c(c2c1=O)CCCC3` gave KCNQ2 enhance 0.24 and KCNQ2 block inactive.
O=C(O)c1cc(S(=O)(=O)N2CC3CC3C2C(=O)O)c(Cl)cc1Cl (stereo unspecified) was read as KCNQ2 block inactive.
Screening CN(CC(=O)Nc1ccccc1Br)C(=O)C1CCN(C(=O)c2ccc(Cl)cc2)CC1 returned KCNQ2 enhance 1.4 and KCNQ2 block inactive.
Screening COCc1ccc(CN2CCCCC2C(=O)Nc2ccc(Oc3ccccc3)nc2)o1 (stereo unspecified) returned KCNQ2 block inactive.
CCOc1ccc(/C=C2\CCCc3c2nc2ccccc2c3C(=O)O)cc1OC was read as KCNQ2 block inactive.
`Cc1cc(Cl)cc(C)c1OCCNCc1ccccc1` gave KCNQ2 enhance -6.9, KCNQ2 block -6.9*, KCNQ2 block conf inactive, KCNQ1 spec inactive and CHO parental ctr inactive.
Screening CCOCCCN(C)C1CCN(C(=O)c2oc3ccccc3c2NC(=O)c2cccc([N+](=O)[O-])c2)CC1 returned KCNQ2 enhance 1.2 and KCNQ2 block inactive.
`COc1ccc(CC(=O)N/N=C(\C)c2cccc(NC(=O)C3CC3)c2)cc1` gave KCNQ2 enhance 2.9 and KCNQ2 block inactive.
`CN(C(=O)c1nn(C)c2c1CSc1ccccc1-2)c1ccccc1Cl` gave KCNQ2 enhance -6.7, KCNQ2 block -6.7*, KCNQ2 block conf -37%*, KCNQ1 spec -40%*, CHO parental ctr -34%* and KCNQ2 inh confirm inactive.
